The values that follow come from PubChem BioAssay (EPA / NIEHS).

Each structure is given as a SMILES string. Where “and” joins values, the source holds several entries; their conditions need not be identical. Equal values may be shown once. Some structures have more than one record in an assay (separate samples or runs), and their calls can disagree. Calls of active or inactive are those of the source. The calls were made as follows: active = hit-call score of the fitted dose curve at least 0.9, where 1 is the maximum; inactive = score below 0.9.

The first experiment in a line: ATG_AP_1_CIS: Attagene CIS-FACTORIAL HepG2 Assay for human Activator Protein 1 (AP-1) (AID 2282931). The conditions noted are these: HepG2 Attagene cis-factorial AP-1 reporter mRNA; actives raise or lower the signal. Put shortly: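 HepG2, transient cis-reporter transfection; 24 h; readout RT-PCR/CE fluorescence; DMSO baseline, gain and loss fitted.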
Regarding `CC1=CC(=O)/C(=C(/C)O)C(=O)O1`, the compound was classed as inactive.

As a reminder, the AC50 is the concentration giving half of the maximal activity seen. With `Cc1oc2c(NC(=O)c3c(Cl)cccc3Cl)cccc2c1C(C)(C)O`, the AC50 was 38 µM (active).

Consider `CCCCCCCCCC(=O)O`, for which the outcome was inactive.

On to `COc1ccc2cc(S(=O)(=O)N[C@H](CC(=O)N[C@H](Cc3ccc(CN4[C@H](C)CCC[C@@H]4C)cc3)C(=O)N(C)C(C)C)c3ccc4c(c3)OCO4)ccc2c1`, for which the AC50 was 11 µM (active).

`c1ccc2n[nH]nc2c1`: the compound was classed as inactive.

Take `CN1C(=O)CC[C@H]1c1cccnc1`: the result was inactive.

On to `O=C(O)Cn1c(=O)n(Cc2ccc(Br)cc2F)c(=O)c2ccc(Cl)cc21`, for which the outcome was inactive.

On to `CCCCCCCCCCCCO`, for which the compound was called inactive.

For `COc1cc(C(=O)NC2CCN(C)CC2)ccc1Nc1ncc2c(n1)N(C1CCCC1)CC(F)(F)C(=O)N2C`, the concentration at half-maximal activity (AC50) was 5.06 µM (active).

Turning to `O=C(OCCCCCCOC(=O)c1ccccc1)c1ccccc1`, the outcome was inactive.

In the case of `CC(C)(C)c1csc(-c2cc3cc(OCc4ccccc4CC(=O)O)ccc3o2)n1`, the AC50 is 33.4 µM (active).

On to `O=C=NCCCCCCN=C=O`, for which the result was inactive.

On to `O=C1c2ccccc2C(=O)N1CCc1noc(-c2ccc(CN3CCCCCC3)s2)n1`, for which the AC50 is 24.7 µM (active).

Take `CCCCCCCCCCCC[N+](C)(C)C`: the half-maximal activity concentration (AC50) was 33.4 µM (active) and 12.7 µM (active).

Turning to `CC(=O)N1CCN(c2ccc(OC[C@H]3CO[C@](Cn4ccnc4)(c4ccc(Cl)cc4Cl)O3)cc2)CC1`, the AC50 was 43.5 µM (active).

As to `NCc1cccc(C2CCN(C(=O)c3ccc(C#Cc4ccccc4F)o3)CC2)c1`, the AC50 was 11 µM (active).

Consider `O=C1O[C@H]([C@@H](O)CO)C(O)=C1O`, for which the compound was called inactive.

For the compound `Cc1occc1C(=O)Nc1ccc(C(=O)N2CCC(F)(F)/C(=C\C(=O)N3CCC(N4CCCCC4)CC3)c3ccccc32)cc1`, the compound was classed as inactive.

As to `CC(C)(C)c1cc(/C=C2\SC(N)=NC2=O)cc(C(C)(C)C)c1O`, the AC50 is 20.2 µM (active).

For `CCCC(=O)OCCC(C)C`, the result was inactive.

For `Cc1ncc(CO)c(CO)c1O`, the compound was classed as inactive.

For the compound `CCN(CC)C(=O)c1cc(S(=O)(=O)Cc2ccccc2)c(N2CCC(c3ccccc3)CC2)cc1N(CC)CCN(C)C`, the result was inactive.

On to `CCCCOC(=O)CC(CC(=O)OCCCC)(OC(C)=O)C(=O)OCCCC`, for which the compound was classed as inactive.

As for `Cc1ccc2oc(CN(Cc3ccccc3)C(=O)Nc3c(F)cc(F)cc3F)c(-c3ccc(Cl)cc3)c2c1`, the call was inactive.

For the compound `CCCCCCCCOC(=O)c1cc(O)c(O)c(O)c1`, the AC50 is 6.37 µM (active).

In the case of `O=c1[nH]sc2ccccc12`, the call was inactive.

Regarding `CCCCCCCCOc1ccc(C(=O)c2ccccc2)c(O)c1`, the compound was called inactive.

In the case of `CN1C(=O)N(c2ccccc2Br)Cc2cnc(Nc3ccc4c(c3)OCC(CO)O4)nc21` (centres undefined), the AC50 is 4.77 µM (active).

With `Clc1ccccc1C(c1ccccc1)(c1ccccc1)n1ccnc1`, the AC50 is 10.4 µM (active).

Consider `CC(O)CC(C)(C)O` (centres undefined), for which the compound was classed as inactive.

`CCOC(=O)O[C@H](C)OC(=O)c1ccc2c(c1)cc(C(=O)NC1CCN(C(C)C)CC1)n2Cc1cc(-c2ccc(Cl)s2)on1`: the outcome was inactive.

As to `O=CCCCC=O`, the compound was called inactive.

With `CC(C)(c1cc(Br)c(O)c(Br)c1)c1cc(Br)c(O)c(Br)c1`, the AC50 was 58.4 µM (active) and 53.2 µM (active).

Regarding `Cc1cccc2ccccc12`, the compound was called inactive.

Regarding `CC(C)(O)c1ccc(CNC(=O)c2cccnc2Oc2ccc3nonc3c2)cc1`, the outcome was inactive.

With `CCO[Si](CCCNC(N)=O)(OCC)OCC`, the compound was classed as inactive.

Consider `C[C@]12CC[C@@H]3c4ccc(O)cc4CC[C@H]3[C@@H]1CCC2=O`, for which the AC50 is 24.5 µM (active) and the compound was called inactive.

As for `COc1cccc([C@H](O)C2CCN(CCc3ccc(F)cc3)CC2)c1OC`, the compound was classed as inactive.

The next experiment is described as follows: ATG_AP_2_CIS: Attagene CIS-FACTORIAL HepG2 Assay for human Activator Protein 2 (AP-2) (AID 2282932). The conditions noted are these: HepG2 AP-2 cis-reporter, Attagene transcription factor profiling; actives raise or lower the signal. In short, it runs like this: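 HepG2 cells were transiently transfected with multiple cis-promoter reporter transcription units and dosed for 24 h. Reporter mRNA was measured by RT-PCR with capillary electrophoresis fluorescence; bidirectional fits relative to DMSO baseline.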
Turning to `CC1=CC(=O)/C(=C(/C)O)C(=O)O1`, the compound was classed as inactive.

Turning to `Cc1oc2c(NC(=O)c3c(Cl)cccc3Cl)cccc2c1C(C)(C)O`, the compound was called inactive.

Regarding `CCCCCCCCCC(=O)O`, the call was inactive.

Take `COc1ccc2cc(S(=O)(=O)N[C@H](CC(=O)N[C@H](Cc3ccc(CN4[C@H](C)CCC[C@@H]4C)cc3)C(=O)N(C)C(C)C)c3ccc4c(c3)OCO4)ccc2c1`: the compound was called inactive.

Regarding `c1ccc2n[nH]nc2c1`, the outcome was inactive.

`CN1C(=O)CC[C@H]1c1cccnc1`: the outcome was inactive.

For `O=C(O)Cn1c(=O)n(Cc2ccc(Br)cc2F)c(=O)c2ccc(Cl)cc21`, the call was inactive.

As for `CCCCCCCCCCCCO`, the result was inactive.

`COc1cc(C(=O)NC2CCN(C)CC2)ccc1Nc1ncc2c(n1)N(C1CCCC1)CC(F)(F)C(=O)N2C`: the AC50 was 0.89 µM (active).

Consider `O=C(OCCCCCCOC(=O)c1ccccc1)c1ccccc1`, for which the result was inactive.

Turning to `CC(C)(C)c1csc(-c2cc3cc(OCc4ccccc4CC(=O)O)ccc3o2)n1`, the compound was called inactive.

Turning to `O=C=NCCCCCCN=C=O`, the result was inactive.

As for `O=C1c2ccccc2C(=O)N1CCc1noc(-c2ccc(CN3CCCCCC3)s2)n1`, the compound was called inactive.

For `CCCCCCCCCCCC[N+](C)(C)C`, the call was inactive.

`CC(=O)N1CCN(c2ccc(OC[C@H]3CO[C@](Cn4ccnc4)(c4ccc(Cl)cc4Cl)O3)cc2)CC1`: the compound was classed as inactive.

As to `NCc1cccc(C2CCN(C(=O)c3ccc(C#Cc4ccccc4F)o3)CC2)c1`, the outcome was inactive.

For `O=C1O[C@H]([C@@H](O)CO)C(O)=C1O`, the compound was classed as inactive.

Turning to `Cc1occc1C(=O)Nc1ccc(C(=O)N2CCC(F)(F)/C(=C\C(=O)N3CCC(N4CCCCC4)CC3)c3ccccc32)cc1`, the result was inactive.

As for `CC(C)(C)c1cc(/C=C2\SC(N)=NC2=O)cc(C(C)(C)C)c1O`, the result was inactive.

In the case of `CCCC(=O)OCCC(C)C`, the compound was called inactive.

For `Cc1ncc(CO)c(CO)c1O`, the compound was called inactive.

On to `CCN(CC)C(=O)c1cc(S(=O)(=O)Cc2ccccc2)c(N2CCC(c3ccccc3)CC2)cc1N(CC)CCN(C)C`, for which the compound was called inactive.

Consider `CCCCOC(=O)CC(CC(=O)OCCCC)(OC(C)=O)C(=O)OCCCC`, for which the compound was classed as inactive.

Turning to `Cc1ccc2oc(CN(Cc3ccccc3)C(=O)Nc3c(F)cc(F)cc3F)c(-c3ccc(Cl)cc3)c2c1`, the compound was called inactive.

Take `CCCCCCCCOC(=O)c1cc(O)c(O)c(O)c1`: the compound was called inactive.

As for `O=c1[nH]sc2ccccc12`, the compound was classed as inactive.

Consider `CCCCCCCCOc1ccc(C(=O)c2ccccc2)c(O)c1`, for which the call was inactive.

For the compound `CN1C(=O)N(c2ccccc2Br)Cc2cnc(Nc3ccc4c(c3)OCC(CO)O4)nc21` (centres undefined), the result was inactive.

In the case of `Clc1ccccc1C(c1ccccc1)(c1ccccc1)n1ccnc1`, the call was inactive.

Take `CC(O)CC(C)(C)O` (centres undefined): the AC50 is 0.0125 µM (active) and the result was inactive.

For the compound `CCOC(=O)O[C@H](C)OC(=O)c1ccc2c(c1)cc(C(=O)NC1CCN(C(C)C)CC1)n2Cc1cc(-c2ccc(Cl)s2)on1`, the call was inactive.

As to `O=CCCCC=O`, the compound was called inactive.

On to `CC(C)(c1cc(Br)c(O)c(Br)c1)c1cc(Br)c(O)c(Br)c1`, for which the AC50 was 55.8 µM (active) and the outcome was inactive.

`Cc1cccc2ccccc12`: the compound was classed as inactive.

Consider `CC(C)(O)c1ccc(CNC(=O)c2cccnc2Oc2ccc3nonc3c2)cc1`, for which the compound was classed as inactive.

Consider `CCO[Si](CCCNC(N)=O)(OCC)OCC`, for which the result was inactive.

Turning to `C[C@]12CC[C@@H]3c4ccc(O)cc4CC[C@H]3[C@@H]1CCC2=O`, the outcome was inactive.

`COc1cccc([C@H](O)C2CCN(CCc3ccc(F)cc3)CC2)c1OC`: the result was inactive.
